# High-throughput results (PubChem)
# DRD3 agonist = qHTS of D3 Dopamine Receptor Agonist: qHTS; D(3) dopamine receptor (Homo sapiens), P35462; D3R DiscoveRx beta-arrestin cells, luminescence, 90 min; max activation, %; hit rate 0.58% among 410,000; in the data active = max activation above about 30%; note: 0% is about no effect
# Target sequence (P35462 whole entry, looked up): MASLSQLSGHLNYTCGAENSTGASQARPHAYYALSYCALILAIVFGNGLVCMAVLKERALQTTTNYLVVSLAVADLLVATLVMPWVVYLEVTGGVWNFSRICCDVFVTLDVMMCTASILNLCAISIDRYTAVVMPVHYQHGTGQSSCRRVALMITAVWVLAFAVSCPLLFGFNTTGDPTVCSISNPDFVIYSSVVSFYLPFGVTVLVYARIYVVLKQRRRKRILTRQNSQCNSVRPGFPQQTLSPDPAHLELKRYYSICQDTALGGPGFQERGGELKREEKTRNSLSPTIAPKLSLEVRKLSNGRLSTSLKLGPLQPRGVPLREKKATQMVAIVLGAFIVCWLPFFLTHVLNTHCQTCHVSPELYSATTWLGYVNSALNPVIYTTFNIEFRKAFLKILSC
#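 Agonist mode: compounds and dopamine controls were applied to plated cells for 90 min at 37 degrees C after an overnight attachment at 1500 cells/well. Luminescent read-out followed 30 - 60 minutes at room temperature with DiscoveRx detection reagent.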
# Akt phos inh = HTS Assay for Inhibitors of Akt Phophorylation: Primary Screen. hit rate 0.32% among 360,000. activity change, % for hits at 50 µM. Neuro2A IGF-stimulated pAkt S473 HTRF, 20 min; active compounds read low; in the data active = activity change below about -80%; inconclusive = mostly about -51% to -80%; note: % is set by controls: 0 for no effect and ±100 for the full control effect
#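 Neuro2A cells (4,500/well, DMEM with 0.5% FBS) were treated with compound at a single 50 µM final concentration, stimulated with 6 nM IGF for 20 min at 37 °C, and lysed. Phospho-Akt Ser473 was read by HTRF as 665/615 ratio ×10^4.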
# DRD3 antagonist = qHTS of D3 Dopamine Receptor Antagonist: qHTS. D(3) dopamine receptor (Homo sapiens), P35462. D3R cells, DiscoveRx beta-arrestin luminescence, antagonist mode; active compounds read low. max response, negative = inhibition, %. hit rate 2.5% among 360,000. AID 652054, 2013; in the data active = max response below about -50%; inconclusive = no clear call, values can overlap the other calls; note: % is set by controls: 0 for no effect and ±100 for the full control effect
#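 Cells plated overnight at 1500 cells/well, then exposed to library compounds with dopamine controls for 90 minutes at 37 degrees C. DiscoveRx reagent added for 30–60 minutes at room temperature; luminescence read, quantitative HTS format.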
# PI4K2A inh = qHTS for small molecular inhibitors of PI4K2A | Phosphatidylinositol 4-kinase type 2-alpha (Homo sapiens), Q9BTU6 | purified PI4K2A, ADP-Glo luminescence, 1 h; active compounds read low | activity change, negative = inhibition, % at 76.9 µM | hit rate 0.13% among 420,000 | AID 1346378, 2018; in the data active = activity change below about -50%; inconclusive = mostly about -30% to -49%;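 note: -100% = wells without enzyme as full effect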
#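 ADP-Glo luminescence measured ADP generated by PI4K2A enzyme (4 ug/mL before mixing) with 1.2 mM PI substrate (pre-mix) and 300 microM ATP (pre-mix). Tris pH7.5 buffer with MgCl2, Triton X-100; 1 h reaction at ambient temperature.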
# LDHA block = qHTS assay for inhibitors of human lactate dehydrogenase | L-lactate dehydrogenase A chain (Homo sapiens), P00338 | purified LDHA, NADH/diaphorase-resazurin fluorescence; active compounds read low | activity change, % (values are at about 110 or 230 µM) | hit rate 0.15% among 480,000 | AID 1347041, 2019; in the data active = activity change below about -30%; inconclusive = mostly about -25% to -30%;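 note: plate controls were DMSO wells for no effect and wells without enzyme for full effect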
#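 Enzyme activity of human lactate dehydrogenase 5 (2 nM; 0.06 mM NADH, 0.2 mM pyruvate, 5 min, RT) is measured via a resazurin/diaphorase fluorescence readout of residual NADH.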
# RGS4 inhibitor = Inhibitors of Regulator of G Protein Signaling (RGS) 4: qHTS; hit rate 0.039% among 390,000; Regulator of G-protein signaling 4 (Homo sapiens), P49798; AID 504845, 2011; Transcreener GDP fluorescence polarization, RGS4-accelerated GTP hydrolysis; Potency, µM (top dose mostly 114 µM), for the others: at the top dose activity change, negative = inhibition, most hits filed as inhibitors; active = well fitted inhibition curve with a large enough effect; inconclusive = small, poorly fitted or top-dose-only effect; inactive = no such curve, though single readings can be large or run the other way; note: potency is the fitted concentration of half-maximal effect; % is set by controls: 0 for no effect and ±100 for the full control effect; nearly all actives have a fitted effect of over 75% in size
# Target sequence (P49798 whole entry, looked up): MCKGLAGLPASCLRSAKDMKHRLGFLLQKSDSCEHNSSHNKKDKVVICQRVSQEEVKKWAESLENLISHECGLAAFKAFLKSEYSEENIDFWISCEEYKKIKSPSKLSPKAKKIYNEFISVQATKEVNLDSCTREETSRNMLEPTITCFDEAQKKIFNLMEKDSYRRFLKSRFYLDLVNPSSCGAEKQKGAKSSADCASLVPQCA
#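 MLSMR compounds (23 nl, pin-transferred) preincubated 10 min at room temperature with a 500nM (2x) first reagent, then RGS4 at 900nM (2x) plus Transcreener GDP mix added; fluorescence polarization (620/688 nm) read before and after 90 min at 30 °C.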
# * marks the source's active call; other numbers are inactive results; i = inactive; ? = inconclusive; . = not tested or not shown; ! = a repeat was not active; [ ] = another dose, or the depositor's remark. Sampled rows, rich in hits. Any-hit rate of the full collection: about 2.8%.
SMILES,DRD3 agonist,Akt phos inh,DRD3 antagonist,PI4K2A inh,LDHA block,RGS4 inhibitor
O=C(N/N=C/c1cc([N+](=O)[O-])ccc1O)c1cc(-c2ccccc2)nc2ccccc12,7.0,i,4.5,1.8,-8.8,-10.4%
Cc1ccc(C(=O)NNC2=Nc3cccc4cccc2c34)cc1,-24.5,i,-73.6*,4.4,-4.3,-7.4%
O=C(CCc1nc(-c2cccnc2)no1)NCc1cccnc1-n1cncn1,.,.,.,.,-1.5,.
COc1ccc(OC(=O)N2C/C(=C/c3ccccc3)C(=O)/C(=C\c3ccccc3)C2)cc1,-7.9,i,-15.0,21.9,-1.1,-52.3%
c1ccc(Nc2ccc(-n3cccc3)cc2)cc1,.,.,.,.,6.2,.
COCCCNC(=S)NC1CC2CCCC(C1)N2Cc1cccs1 (configuration not stated),-29.9,i,-26.4,1.2,-6.0,-10.5%
COc1ccc(CSc2nc3ccncc3n2Cc2ccc(OC)cc2)cc1,.,.,.,.,-1.4,.
CCOC(=O)c1[nH]ncc1CN1CCCC(C(=O)c2cc(Cl)ccc2OC)C1 (configuration not stated),-1.2,i,-101.7*,-1.1,0.8,-15.4%
O=C(CCCOc1ccccc1)N1CCN(c2ccccc2)CC1,-20.0,i,-53.1*,-15.7,1.6,-43.2%
Cc1cc([N+](=O)[O-])nn1CC(=O)N/N=C/c1ccccc1O,4.0,i,13.3,-2.3,-0.9,27.3%
O=C(NC1CCN(Cc2ccccc2)CC1)c1ccccc1OCc1ccccc1,-22.8,i,-99.1*,0.3,0.3,-18.6%
Cc1cc(C)c(S(=O)(=O)c2ccc(Cl)cc2)c(Cl)n1,-3.6,i,2.3,0.6,-10.1,45.9%
Clc1cccc(-n2nnnc2-c2ccccc2)c1,.,.,.,.,0.7,.
CCCCCCOc1ccc(C(=O)CCC(=O)O)cc1,.,.,.,.,-6.1,.
N#CCSc1ncnc2ccccc12,-3.5,i,-54.6*,-1.6,-9.9,27.5%
CSC(=S)NN=C1CCCCC1,.,.,.,.,2.0,.
Cc1ccc(S(=O)(=O)CS(=O)(=O)c2ccc(C)cc2)cc1,-7.7,i,3.5,5.3,-5.0,-28.5%
COc1ccc(-c2csc(Nc3cccc(C)n3)n2)cc1,6.8,i,7.8,-7.2,-7.3,-12.0%
O=C(NCNC(=O)Nc1ccccc1)Nc1ccccc1,.,.,.,.,3.2,.
CCn1c(CO)nc2c1c(=O)[nH]c(=O)n2Cc1ccccc1,-32.8,i,-80.3*,0.3,2.1,2.5%
O=C(Cn1c(-c2cscn2)nc2ccccc21)Nc1ccc(N2CCCCCC2)cc1,.,.,.,.,-15.6,.
Cc1ccc(CCSc2cc(C(C)(C)C)c(F)c(C(C)(C)C)c2)cn1,.,.,.,.,15.3,.
O=C(CSC(=S)N1CCCCC1)Nc1nc(-c2ccccc2)c(-c2ccccc2)o1,-40.2,i,-51.8*,1.5,-0.6,-35.0%
O=C(Nc1ccc(N2CCN(C(=O)c3ccc(Cl)cc3)CC2)cc1)c1ccc2c(c1)OCCO2,43.1*,i,23.3,5.5,-1.4,-15.5%
O=C(NCCCNC(=O)c1ccccc1Cl)c1nc2ccccc2c(=O)[nH]1,.,.,.,.,-0.5,.
SMILES,DRD3 agonist,Akt phos inh,DRD3 antagonist,PI4K2A inh,LDHA block,RGS4 inhibitor
O=C1NCN(c2ccccc2)C12CCN(CCCC(c1ccc(F)cc1)c1ccc(F)cc1)CC2,-84.9,i,-103.8*,-3.7,-5.0,23.2%[56.9 µM]
Cn1c(CCN2CCCCC2)nc2cc(NS(=O)(=O)c3ccc(F)cc3)ccc21,-4.4,i,-65.9*,-1.0,-4.2,12.8%
COc1ccc(C2C(C(=O)Nc3ccc(C)cc3)=C(C)Nc3nc4ccccc4n32)cc1OC (configuration not stated),.,.,.,.,6.8,.
CN1CCC(C2(O)c3ccccc3CCc3ccccc32)CC1,-43.7,i,-15.8,4.5,5.8,-22.7%
O=C1C(=Cc2ccccn2)CCc2ccccc21,-15.2,i,-67.2*,?,-0.1,.
COc1ccc(CN(C)CCc2ccccn2)cc1OC,-4.2,i,-76.0*,-0.4,-22.6,-30.0%
O=C(CCN1CCN(c2ccccc2)CC1)Nc1ccc2c(c1)OCO2,25.8,i,?,-4.0,0.8,6.5%[56.9 µM]
Oc1c(Br)cc(Br)cc1C=Nc1ccc2c(c1)OCCO2,-12.0,i,-63.5*,-12.2,2.3,-12.0%
CC1(C)N([O-])C(c2ccccc2)=C[N+](=O)C1(C)C,-5.7,i,3.8,1.0,-5.4,25.0%
CC(C)Sc1nc2c(c(=O)[nH]c(=O)n2C)n1Cc1ccccc1,-0.4,i,1.4,2.5,-30.3*!,-14.1%
COC(=O)c1cc(Br)ccc1NC(=O)Nc1ccc(C)cc1,-6.5,-115.2%*,-79.9*,-3.9,-8.4,-10.6%
O=C(NC1CC2CCCC(C1)N2Cc1ccc(F)cc1)c1ccc(F)cc1 (configuration not stated),-22.0,i,-108.1*,-4.6,1.6,-0.9%
Cc1ccc(S(=O)(=O)N[C@@H](Cc2ccccc2)C(=O)CCl)cc1,-62.8,i,-10.2,34.4,-3.8,7.52µM*
COc1ccc(CC(=O)NNC2=Nc3cccc4cccc2c34)cc1,-22.2,i,-78.9*,1.2,-7.0,2.7%
COc1cccc(C(=O)CSc2nnnn2C)c1,0.1,i,-63.8*,-2.9,-6.7,?
O=C(OCc1ccccc1)c1ccc(NCc2cc(O)ccc2O)cc1,-8.2,i,-67.7*,-1.7,24.1,-22.6%
Cc1cccc(NC(=O)c2ccc(CNC(N)=O)cc2)c1C,.,.,.,.,-0.2,.
CCCCn1c(=O)c(CCc2ccccc2)nc2c1c(=O)[nH]c(=O)n2Cc1ccccc1,.,.,.,.,3.0,.
CCOC(=O)C1=C(C)NC(=O)CC1C(=O)Nc1cc(Cl)cc(Cl)c1 (configuration not stated),.,.,.,.,-60.9*,.
S=C(NCCc1ccccc1)NC1CC2CCC(C1)N2Cc1ccccc1 (configuration not stated),-14.2,i,-73.6*,0.6,-5.3,-3.4%
Cc1cccnc1C(NC(=O)C1CCN(Cc2ccc3ccccc3n2)CC1)c1ccc(Cl)cc1 (configuration not stated),-12.3,i,-68.4*,-6.2,-5.0,.
CCOC(=O)c1c(NC(=O)CSc2nnc(C)c(=O)[nH]2)sc(C)c1-c1ccc(C)cc1,-0.5,i,-19.4,-5.6,-0.2,-21.0%
O=c1[nH]c(=S)[nH]c2c1C(c1ccc(Br)cc1)c1c([nH]c(=S)[nH]c1=O)O2,-0.7,i,-5.4,-55.6*,-76.5*,?
CCN1C(=O)[C@H]2[C@@H](c3ccc(-c4ccc(C(C)=O)cc4)c(OC)c3)N[C@@](Cc3ccccc3)(C(=O)OC)[C@H]2C1=O,-7.9,i,-59.3*,-4.8,1.0,-18.0%
